Screening results as filed in PubChem BioAssay.
The list is not random: actives were taken first. Their share in the collection is about 3.7%.
Anthrax LF prot: blocks Bacillus anthracis lethal factor protease. multiplex microsphere protease cleavage assay, LF. inhibition, % at 10 µM. AID 588501. P15917. 360,000 compounds, 0.12% hits; further: plate controls were buffer without enzyme for full effect and enzyme alone for no effect
BoNT-A LC inh2: BoNT A light chain protease inhibition; multiplex microsphere protease substrate cleavage, flow cytometry; inhibition, % at 10 µM; 360,000 compounds, 0.17% hits; AID 588499; further: plate controls were buffer without enzyme for full effect and enzyme alone for no effect
Bead autofluor: counter-screen for toxin protease inhibitors: compound fluorescence; compound autofluorescence counterscreen, microsphere flow cytometry; active compounds read high; fluorescence intensity (concentration not given with the values); 360,000 compounds, 3.1% hits; AID 624483; in the data active means fluorescence intensity above about 16000; inconclusive means no clear call, values can overlap the other calls
BoNT F protease: inhibitors of Botulinum neurotoxin F light chain protease | Multiplex microsphere protease cleavage assay, flow cytometry | inhibition, % at 10 µM | 360,000 compounds, 0.22% hits | AID 588497; in the data active means inhibition above about 35%, passing the limit was not always enough; inconclusive means no clear call, values can overlap the other calls; further: plate controls were buffer without enzyme for full effect and enzyme alone for no effect
MazF activator: MazEF (E. coli) toxin RNase activation | FAM/BHQ RNA-DNA oligo cleavage fluorescence, 5 h | 350,000 compounds, 0.32% hits | activation, % at 20 µM | P0AE70 | AID 504720; in the data active means activation above about 50%
Starred values were filed as active, the others as inactive; ? = inconclusive; nt = not tested or not shown; + = active, no number. Unless noted, no stated cut-off is given here; in the data, active means inhibition above about 30%; inconclusive means no clear call, values can overlap the other calls; inactive means below that.

SMILES	Anthrax LF prot	BoNT-A LC inh2	Bead autofluor	BoNT F protease	MazF activator
COCCNC(=S)Nc1cc2oc3ccccc3c2cc1OC	-3.0	0.1	5989	-10.7	9.6
O=C1CN(S(=O)(=O)c2cccc(Br)c2)CCN1	-1.3	-0.1	3752	-1.7	5.9
CCCCCn1c(CN2CCN(C(=O)OCC)CC2)nc2c1c(=O)n(C)c(=O)n2C	4.4	1.2	7714	-0.8	-1.2
O=C(NCCc1cccs1)Nc1nnc([C@H]2C[C@H](O)[C@@H](CO)O2)s1	-2.7	0.1	3542	-7.1	nt
C[C@H](O)[C@@H]1C(=O)N2CCc3ccc(-c4ccccc4)cc3[C@@H]2C[C@@H]1N(C)C(=O)c1ccco1	1.2	-0.2	3718	-8.5	-12.2
COc1ccc(C(=O)c2sc(Nc3ccccc3)c(C(=O)Nc3ccc(OC)c(OC)c3)c2N)cc1	-2.9	0.5	2846	1.5	-12.6
Cc1noc(C)c1NC(=O)N(C)C[C@@H]1Oc2ncc(Br)cc2C(=O)N([C@@H](C)CO)C[C@@H]1C	-0.7	0.2	3424	-5.0	1.3
Cc1ccc(C(=O)c2cc3ccccc3o2)cc1[N+](=O)[O-]	-1.2	0.7	2619	0.4	-8.4
Cc1ccc(C2=N/C(=C/c3cccs3)C(=O)N2Nc2ccccc2)cc1	58.4*	80.1*	6977	42.9*	2.0
C(=C\CSc1ncn[nH]1)/CSc1ncn[nH]1	-1.3	4.2	20380*	8.1	0.5
Cc1ccc(CNc2nc(NCc3ccccc3)nc3ccsc23)c(C)c1	-2.4	-0.1	4012	-4.6	nt
COc1cccc(OC)c1C(=O)N1CCOCC1	0.3	?	22982*	1.2	0.1
CCOc1cc(CN2CCSCC2)ccc1O	-2.8	-1.6	16487*	-3.6	3.7
Cc1cccc(OCC(=O)Nc2cc(NC(=O)COc3cccc(C)c3)cc(C(=O)O)c2)c1	-2.0	0.9	3428	1.9	-7.0
Cc1cc(OCCCC(=O)NCCc2ccccn2)ccc1Cl	-1.6	0.6	3979	4.6	59.9*
COc1cc(NC(=O)CSc2nnc3n2C(C)(C)Cc2ccccc2-3)cc(OC)c1	0.4	-1.2	16774*	-3.5	25.6
Cc1cccc(-n2nnnc2SCC(=O)NCCN2C(=O)CSC2=O)c1	-1.6	-0.6	22931*	-1.1	2.5
O=C(c1ccccc1Cl)N(C(=O)c1ccccc1Cl)c1nccc(-c2cccs2)n1	-9.8	0.4	9665	0.1	-8.1
COc1cc([C@H]2[C@@H]3CCCC[C@]3(O)CCN2CC(=O)Nc2ccc(C)cc2)ccc1O	-5.4	0.7	22835*	-4.2	-0.8
Cc1cc(SCC#N)nc2ccccc12	-1.5	0.0	3080	-1.1	-7.8
COc1ccc(-c2c(C)n([O-])c(C)c(C)[n+]2=O)cc1OC	-2.9	-0.7	3706	-22.9	0.2
O=C(Nc1ccccc1O)c1ccc(NS(=O)(=O)c2cccc3cccnc23)cc1	-6.5	0.3	5961	-0.8	-12.3
CC(CN)(NS(=O)(=O)c1ccccc1)c1ccccc1 (centres undefined)	-5.7	-1.0	2898	17.9	3.6
Cc1ccc(SCCNC(=O)CN(c2ccc3c(c2)OCO3)S(C)(=O)=O)cc1	-3.4	-0.7	2144	-1.8	-5.2
O=C(C1=C(O)C(=O)N(c2nccs2)C1c1ccccc1)c1cc2ccccc2o1 (centres undefined)	24.2	-11.9	10296	?	227.0*
SMILES	Anthrax LF prot	BoNT-A LC inh2	Bead autofluor	BoNT F protease	MazF activator
COc1cc([N+](=O)[O-])ccc1NC(=O)CCS(=O)(=O)c1ccc2c(c1)n(C)c(=O)c(=O)n2C	0.6	-1.0	5390	-5.6	-5.2
CCOC(=O)N1CCN(C(=S)NC(C)(C)C)CC1	-0.6	-2.1	22858*	-4.3	0.7
COC(=O)N/N=C/c1ccc(-c2cc(Cl)ccc2Cl)o1	-2.4	-0.4	1976	-8.6	5.3
CCC(=NCc1cc(OC)cc(OC)c1)c1c(O)n(C)c(=O)n(C)c1=O	-4.7	?	24024*	-2.2	3.9
Nc1nc(C2C(=O)CCCC2=O)cs1	-2.1	-2.9	24150*	-5.5	-11.8
COc1ccc(CN2CCNC(=O)C2CC(=O)NC2CCCC2)c(C)c1C (centres undefined)	0.1	-0.8	5873	-1.8	-8.9
N#CC(=C(O)COC(=O)CCCNC(=O)c1ccc(Cl)cc1)c1nc2ccccc2[nH]1	-2.2	-0.2	4461	-9.1	-3.7
CC1(C(=O)NS(=O)(=O)Cc2ccccc2C(F)(F)F)CCN1C(=O)c1ccco1 (centres undefined)	-5.5	0.0	2892	-1.9	nt
CSC1=C(C#N)C(c2ccc(Cl)cc2)C2=C(CC(C)(C)CC2=O)N1 (centres undefined)	-6.4	-2.0	23927*	-3.1	6.4
Fc1ccc(-c2nnc3ccccn23)cc1	-0.6	-0.8	2599	-5.7	0.0
CCOC(=O)c1sc(-c2ccccc2)cc1NC(=O)Nc1ccccc1	0.3	4.0	2659	2.4	-6.9
CC(=O)Nc1nonc1-c1nc2ccccc2n1Cc1ccccc1	1.8	0.4	3900	13.9	1.3
CCOC(=O)CSc1nc2ccc(NC(=O)CSc3nnnn3Cc3ccccc3)cc2s1	-3.7	-1.5	20885*	-2.7	-15.1
CCCCN1C(=O)/C(=C/C=C2/CC(C)(C)CN2C)SC1=S	13.1	27.2	5295	-2.3	118.0*
COC(=O)c1ccc(OCCn2cnc3ccccc3c2=O)cc1	-0.8	-0.7	19676*	-1.1	-1.7
Cc1ccc(S(=O)(=O)NCCOc2nc(N3CCOCC3)nc(N3CCOCC3)n2)cc1	3.5	2.3	21551*	4.8	-10.0
CN1/C(=C/C=C(C#N)C#N)C(C)(C)c2ccccc21	2.8	0.1	3257	-1.2	+
O=C1Nc2ccccc2S/C1=C/Nc1cccc(Cl)c1	-2.9	-0.7	9307	4.3	58.7*
CCOC(=O)C1CCCN(CC(O)COc2ccccc2C(C)=O)C1 (centres undefined)	-6.0	0.3	22881*	-0.7	8.6
CCC1Oc2ccc(C)cc2N(CC(=O)N(Cc2ccc3c(c2)OCO3)CC2CCCO2)C1=O (centres undefined)	1.9	-2.5	24977*	-4.5	2.7
Cc1cc(C)cc(N(C(C)C(=O)NCCC2=CCCCC2)S(C)(=O)=O)c1 (centres undefined)	-0.5	-2.5	23149*	-4.6	-6.8
Cc1cc(/C=C2\C(=O)NC(=O)N(Cc3ccccc3)C2=O)c(C)n1C1CC1	-3.7	-0.2	2695	4.8	725.3*
CN1CCN(S(=O)(=O)c2cccc([N+](=O)[O-])c2)CC1	-0.7	-0.1	20528*	-0.9	-2.6
O=C(Cc1n[nH]c(=O)[nH]c1=O)N/N=C/c1c(O)ccc2ccccc12	0.9	4.2	2711	-2.4	71.3*
CCOC(=O)c1c(C)n(CC(COC(C)=O)OC(C)=O)c2ccc(OC(C)=O)cc12 (centres undefined)	-1.7	-0.5	16360*	-7.7	4.3
Cn1c(=O)c2c(ncn2CCCc2ccccc2)n(C)c1=O	-12.7	3.3	20359*	4.1	-4.7
COc1ccc(CCNC(=O)CSc2nc3ccccc3o2)cc1OC	-0.6	-3.1	23875*	-5.9	5.5
O=S(=O)(Nc1ccc(-n2cnnn2)cc1)c1ccc(Cl)s1	-8.7	0.5	3645	-3.7	-1.0
